The list shows a part of the results. No count for the full screen is at hand.
Biological target: furin, P09958
Assay: furin cleavage Z-score vs untreated control; higher = more cleavage, active = 3.5 or more, inactive = 1 or less, 8 variable residues between constant flanks
Method in brief: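 Cleavage by purified furin was measured on 8-mer peptides fused to a cDNA oligonucleotide and held on magnetic beads by their N-terminus. Reactions (0.01 ml, 1:10 enzyme:substrate) ran 7.5, 15 or 30 min in 50 mM HEPES pH 7.5 with CaCl2 and NaCl. Released DNA was adapter-tagged by PCR and sequenced, with read counts giving abundance. Log counts versus furin-free reactions were lowess-adjusted and scaled by median absolute deviation to give the cleavage Z-score.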

Sequence of furin, P09958 (P09958 whole entry): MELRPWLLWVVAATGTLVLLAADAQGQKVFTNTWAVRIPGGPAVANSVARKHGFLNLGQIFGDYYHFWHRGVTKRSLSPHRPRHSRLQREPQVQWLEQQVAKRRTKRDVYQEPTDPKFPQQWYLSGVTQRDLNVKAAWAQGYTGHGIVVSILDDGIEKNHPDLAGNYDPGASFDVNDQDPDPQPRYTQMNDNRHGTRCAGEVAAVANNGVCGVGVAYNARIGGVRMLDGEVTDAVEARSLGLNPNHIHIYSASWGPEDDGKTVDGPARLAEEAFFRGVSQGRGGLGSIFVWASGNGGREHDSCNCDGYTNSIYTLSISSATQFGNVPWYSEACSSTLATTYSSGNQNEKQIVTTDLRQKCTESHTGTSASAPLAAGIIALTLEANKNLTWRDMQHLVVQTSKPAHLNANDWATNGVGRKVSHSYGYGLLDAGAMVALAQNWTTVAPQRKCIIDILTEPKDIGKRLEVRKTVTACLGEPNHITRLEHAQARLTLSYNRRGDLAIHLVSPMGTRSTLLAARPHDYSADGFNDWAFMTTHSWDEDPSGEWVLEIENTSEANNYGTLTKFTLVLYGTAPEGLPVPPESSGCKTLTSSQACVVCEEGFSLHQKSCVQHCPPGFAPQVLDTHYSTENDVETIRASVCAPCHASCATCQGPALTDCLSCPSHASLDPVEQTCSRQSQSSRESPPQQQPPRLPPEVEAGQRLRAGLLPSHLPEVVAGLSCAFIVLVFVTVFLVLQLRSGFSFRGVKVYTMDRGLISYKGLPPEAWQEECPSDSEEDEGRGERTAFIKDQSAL

B1: HC1646 (peptide)
chain: CAFTAGYSGGAGNASASA
For B1, the “furin cleavage Z-score” value (7.5 min) was -0.828 (inactive), the “furin cleavage Z-score” value (15 min) was -0.656 (inactive) and the “furin cleavage Z-score” value (30 min) was -0.88 (inactive).

B2: HC2337 (peptide)
chain: CAESPCHRPSAGNASASA
For B2, the “furin cleavage Z-score” value (7.5 min) was 1.16, the “furin cleavage Z-score” value (15 min) was 0.888 (inactive) and the “furin cleavage Z-score” value (30 min) was -0.202 (inactive).

B3: HC1929 (peptide)
chain: CATTPCSGSYAGNASASA
In the case of B3, the “furin cleavage Z-score” value (7.5 min) is reported as -0.34 (inactive), the “furin cleavage Z-score” value (15 min) is reported as -0.574 (inactive) and the “furin cleavage Z-score” value (30 min) is reported as 0.025 (inactive).

B4: HC2504 (peptide)
chain: CASTICSAHLAGNASASA
In the case of B4, the “furin cleavage Z-score” value (7.5 min) is reported as 1.31, the “furin cleavage Z-score” value (15 min) is reported as -0.501 (inactive) and the “furin cleavage Z-score” value (30 min) is reported as 1.12.

B5: HC552 (peptide)
chain: CAVPGAVYTFAGNASASA
With B5 the “furin cleavage Z-score” value (7.5 min) was -0.518 (inactive), the “furin cleavage Z-score” value (15 min) was 0.509 (inactive) and the “furin cleavage Z-score” value (30 min) was -0.772 (inactive).

B6: FS-2641 (peptide)
chain: CARALRSVSRAGNASASA
B6 was tested, and the “furin cleavage Z-score” value (7.5 min) was -0.658 (inactive), the “furin cleavage Z-score” value (15 min) was -0.337 (inactive) and the “furin cleavage Z-score” value (30 min) was 0.074 (inactive).

B7: FS-2325 (peptide)
chain: CARALRSLDLAGNASASA
In the case of B7, the “furin cleavage Z-score” value (7.5 min) is reported as 3.52 (active), the “furin cleavage Z-score” value (15 min) is reported as 2.8 and the “furin cleavage Z-score” value (30 min) is reported as 4.65 (active).

B8: FS-3076 (peptide)
chain: CARSCRAAQAAGNASASA
In the case of B8, the “furin cleavage Z-score” value (7.5 min) is reported as 0.547 (inactive), the “furin cleavage Z-score” value (15 min) is reported as 1.19 and the “furin cleavage Z-score” value (30 min) is reported as 1.76.

B9: FS-2535 (peptide)
chain: CARVRRAAQAAGNASASA
In the case of B9, the “furin cleavage Z-score” value (7.5 min) is reported as 8.23 (active), the “furin cleavage Z-score” value (15 min) is reported as 7.6 (active) and the “furin cleavage Z-score” value (30 min) is reported as 6.83 (active).

B10: FS-1944 (peptide)
chain: CARALRSSGTAGNASASA
In the case of B10, the “furin cleavage Z-score” value (7.5 min) is reported as -0.0204 (inactive), the “furin cleavage Z-score” value (15 min) is reported as -0.353 (inactive) and the “furin cleavage Z-score” value (30 min) is reported as 0.495 (inactive).

B11: FS-2105 (peptide)
chain: CARVRRAAQGAGNASASA
For B11, the “furin cleavage Z-score” value (7.5 min) was 8.98 (active), the “furin cleavage Z-score” value (15 min) was 8.61 (active) and the “furin cleavage Z-score” value (30 min) was 7.68 (active).

B12: FS-3174 (peptide)
chain: CARVRRQLDRAGNASASA
For B12, the “furin cleavage Z-score” value (7.5 min) was 10.3 (active), the “furin cleavage Z-score” value (15 min) was 12.6 (active) and the “furin cleavage Z-score” value (30 min) was 9.92 (active).

B13: FS-1796 (peptide)
chain: CARTDRSSDRAGNASASA
In the case of B13, the “furin cleavage Z-score” value (7.5 min) is reported as -0.725 (inactive), the “furin cleavage Z-score” value (15 min) is reported as -1.9 (inactive) and the “furin cleavage Z-score” value (30 min) is reported as -1.59 (inactive).

B14: HC781 (peptide)
chain: CAPAAYAAQGAGNASASA
In the case of B14, the “furin cleavage Z-score” value (7.5 min) is reported as 0.244 (inactive), the “furin cleavage Z-score” value (15 min) is reported as 1.54 and the “furin cleavage Z-score” value (30 min) is reported as 0.00948 (inactive).

B15: HC1914 (peptide)
chain: CATTPCSGKWAGNASASA
In the case of B15, the “furin cleavage Z-score” value (7.5 min) is reported as -1.59 (inactive), the “furin cleavage Z-score” value (15 min) is reported as 1.19 and the “furin cleavage Z-score” value (30 min) is reported as -1.38 (inactive).

B16: HC1547 (peptide)
chain: CAPPQPEYDLAGNASASA
B16 was tested, and the “furin cleavage Z-score” value (7.5 min) was -0.102 (inactive), the “furin cleavage Z-score” value (15 min) was 2.02 and the “furin cleavage Z-score” value (30 min) was -0.964 (inactive).

B17: FS-1874 (peptide)
chain: CAVQARDLGPAGNASASA
In the case of B17, the “furin cleavage Z-score” value (7.5 min) is reported as -2.04 (inactive), the “furin cleavage Z-score” value (15 min) is reported as -0.417 (inactive) and the “furin cleavage Z-score” value (30 min) is reported as -1.57 (inactive).

B18: HC2260 (peptide)
chain: CAEVVTSTWCAGNASASA
B18 was tested, and the “furin cleavage Z-score” value (7.5 min) was -0.517 (inactive), the “furin cleavage Z-score” value (15 min) was 2.75 and the “furin cleavage Z-score” value (30 min) was 0.14 (inactive).

B19: FS-2843 (peptide)
chain: CARVRRRLDLAGNASASA
B19 was tested, and the “furin cleavage Z-score” value (7.5 min) was 2.08, the “furin cleavage Z-score” value (15 min) was 5.18 (active) and the “furin cleavage Z-score” value (30 min) was 6.19 (active).

B20: FS-2104 (peptide)
chain: CARVRRAAAEAGNASASA
In the case of B20, the “furin cleavage Z-score” value (7.5 min) is reported as 12.4 (active), the “furin cleavage Z-score” value (15 min) is reported as 11.6 (active) and the “furin cleavage Z-score” value (30 min) is reported as 8.72 (active).

B21: HC1408 (peptide)
chain: CAASKVKANLAGNASASA
In the case of B21, the “furin cleavage Z-score” value (7.5 min) is reported as 2.23, the “furin cleavage Z-score” value (15 min) is reported as 1.5 and the “furin cleavage Z-score” value (30 min) is reported as -1.01 (inactive).

B22: FS-2918 (peptide)
chain: CARETRYVELAGNASASA
With B22 the “furin cleavage Z-score” value (7.5 min) was 0.274 (inactive), the “furin cleavage Z-score” value (15 min) was 0.951 (inactive) and the “furin cleavage Z-score” value (30 min) was 1.86.

B23: FS-1699 (peptide)
chain: CARETRSFTKAGNASASA
B23 was tested, and the “furin cleavage Z-score” value (7.5 min) was -0.268 (inactive), the “furin cleavage Z-score” value (15 min) was -1.13 (inactive) and the “furin cleavage Z-score” value (30 min) was 0.163 (inactive).

B24: FS-186 (peptide)
chain: CARETRSARDAGNASASA
In the case of B24, the “furin cleavage Z-score” value (7.5 min) is reported as 4.31 (active), the “furin cleavage Z-score” value (15 min) is reported as 4.67 (active) and the “furin cleavage Z-score” value (30 min) is reported as 5.64 (active).

B25: FS-1338 (peptide)
chain: CAHKKRSARDAGNASASA
B25 was tested, and the “furin cleavage Z-score” value (7.5 min) was 9.15 (active), the “furin cleavage Z-score” value (15 min) was 11 (active) and the “furin cleavage Z-score” value (30 min) was 8.17 (active).

B26: HC564 (peptide)
chain: CAAYALDTEVAGNASASA
In the case of B26, the “furin cleavage Z-score” value (7.5 min) is reported as -0.288 (inactive), the “furin cleavage Z-score” value (15 min) is reported as -0.347 (inactive) and the “furin cleavage Z-score” value (30 min) is reported as 0.258 (inactive).

B27: HC1743 (peptide)
chain: CAMEECSQALAGNASASA
With B27 the “furin cleavage Z-score” value (7.5 min) was 1.12, the “furin cleavage Z-score” value (15 min) was 0.147 (inactive) and the “furin cleavage Z-score” value (30 min) was 0.968 (inactive).

From the supplement of paper PMC3545927
